We go through 88 compounds from publication PMC4336329 (PLoS ONE, 2015).

Hit rate of the full screen: of about 310,000 compounds, about 14,000 (4.5%) showed an effect of 50% or more. Effects have a minus sign here. The list comes from a sample in which strong results are over-represented; it also holds similar structures and randomly drawn compounds.
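Further: peak tail current of the secondary pulse compared with the same well before compound.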

For this test, the target named is human ether-à-go-go-related gene (hERG) potassium channel (human, UniProt Q12809). As to the kind of experiment: primary screen, population patch clamp on CHO cells stably expressing hERG; higher = less effect of the substance.
Sequence of human ether-à-go-go-related gene (hERG) potassium channel (Q12809 whole entry, looked up): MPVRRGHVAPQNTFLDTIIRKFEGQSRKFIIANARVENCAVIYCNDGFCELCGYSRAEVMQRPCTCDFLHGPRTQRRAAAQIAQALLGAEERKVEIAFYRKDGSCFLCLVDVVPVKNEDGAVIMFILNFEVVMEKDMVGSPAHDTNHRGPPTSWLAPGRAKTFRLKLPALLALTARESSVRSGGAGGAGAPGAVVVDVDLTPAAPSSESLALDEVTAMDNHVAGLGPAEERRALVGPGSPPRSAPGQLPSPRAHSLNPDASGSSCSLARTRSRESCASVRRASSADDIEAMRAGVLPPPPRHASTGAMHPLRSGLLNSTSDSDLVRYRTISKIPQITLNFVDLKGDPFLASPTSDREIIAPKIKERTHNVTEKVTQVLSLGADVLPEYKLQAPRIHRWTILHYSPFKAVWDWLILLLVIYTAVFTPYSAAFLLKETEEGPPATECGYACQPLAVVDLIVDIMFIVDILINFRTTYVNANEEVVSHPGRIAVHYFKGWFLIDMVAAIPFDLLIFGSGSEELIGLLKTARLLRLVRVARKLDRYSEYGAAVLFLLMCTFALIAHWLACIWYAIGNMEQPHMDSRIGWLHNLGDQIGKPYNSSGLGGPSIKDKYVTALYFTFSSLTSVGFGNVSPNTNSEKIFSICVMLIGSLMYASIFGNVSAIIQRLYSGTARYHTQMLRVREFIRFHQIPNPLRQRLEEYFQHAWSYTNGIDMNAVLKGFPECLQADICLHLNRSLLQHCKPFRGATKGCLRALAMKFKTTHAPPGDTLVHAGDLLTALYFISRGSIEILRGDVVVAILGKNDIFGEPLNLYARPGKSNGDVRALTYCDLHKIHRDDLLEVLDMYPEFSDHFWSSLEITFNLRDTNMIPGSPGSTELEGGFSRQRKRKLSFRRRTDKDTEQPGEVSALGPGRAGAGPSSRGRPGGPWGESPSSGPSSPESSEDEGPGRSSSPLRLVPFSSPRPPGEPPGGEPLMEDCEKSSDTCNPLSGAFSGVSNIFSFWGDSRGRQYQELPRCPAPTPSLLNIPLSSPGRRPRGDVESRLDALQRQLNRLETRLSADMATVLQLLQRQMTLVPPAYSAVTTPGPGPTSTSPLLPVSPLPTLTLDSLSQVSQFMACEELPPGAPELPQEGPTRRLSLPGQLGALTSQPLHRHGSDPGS
On to `Cc1ccc(S(=O)(=O)NCCC(=O)N2CCC(C(N)=O)CC2)cc1C`, for which the “hERG current change (%, negative = inhibition) at 10uM” value is -6.54%.
The figure for `c1ccc(CCNCCOc2ccccc2)cc1` is -0.101%.
The result for `O.Oc1cc(O)c2c(c1)O[C@H](c1ccc(O)c(O)c1)[C@@H](O)C2` reads 17.4%; that for `O=C(CN1CCOCC1)N/N=C/C=C/c1ccccc1`, -26.3%.
In the case of `Cc1ccc(C)c(NC(=S)NC(C)C(c2ccccc2)N2CCN(C)CC2)c1` (stereo not shown), the “hERG current change (%, negative = inhibition) at 10uM” value is on record as -48%.
The result for `O=C(NCCNc1nccc(C(F)(F)F)n1)c1cccs1` reads -11.3%; that for `COc1ccc(S(=O)(=O)N2CCOC23CCN(C(=O)c2ccc(Cl)cc2Cl)CC3)cc1`, -68.9%; that for `CCOc1ccc2nc(N(Cc3ccccc3)C(=O)CCNC(C)=O)sc2c1`, -61%.
On to `CCN(CC)CCCNC(=O)C1c2ccccc2C(=O)N(C)C1c1ccc(OC)cc1` (stereo not shown), for which the “hERG current change (%, negative = inhibition) at 10uM” value worked out at 6.8%.
`CCC(=O)c1ccccc1OCCN1CCN(CC)CC1.O=C(O)C(=O)O`: the “hERG current change (%, negative = inhibition) at 10uM” value is listed as -13.7%.
As to `CCCCn1c(SCc2ncc(-c3ccccc3)o2)nc2cc(S(N)(=O)=O)ccc21`, the “hERG current change (%, negative = inhibition) at 10uM” value is -50.5%.
On to `Cc1ccc(C2CC(=O)NC(SCCC(C)C)=C2C#N)cc1` (stereo not shown), for which the “hERG current change (%, negative = inhibition) at 10uM” value is given as -10.6%.
The result for `COc1ccc(C(=O)NCc2ccc3c(c2)OCO3)cc1S(=O)(=O)N(C)Cc1ccccc1` reads -12.3%; that for `Cl.O=C(O)c1ccc(Nc2c3ccccc3nc3ccccc23)cc1`, -2.61%.
The result for `O=C(NCC1CCCO1)C1CCN(C2CCN(C(=O)CC3CCCC3)CC2)CC1` (stereo not shown) reads -10%; that for `COc1ccc(C(CC(=O)N2CCC3(CC2)OCCO3)NS(=O)(=O)c2ccc(F)cc2)cc1` (stereo not shown), -2.22%.
The result for `O=C1C=C(NCc2ccncc2)CC(c2ccccc2)C1` (stereo not shown) reads -70.7%.
With `COc1ccc(CC(C)N2CCN(Cc3ccccc3)CC2)cc1OC` (stereo not shown), the “hERG current change (%, negative = inhibition) at 10uM” value is -33.1%.
`CCCCN(CCCC)CCCNC(=O)CC1Oc2ccc(C)cc2NC1=O` (stereo not shown): the “hERG current change (%, negative = inhibition) at 10uM” value is recorded as -49.5%.
`C=CCn1c(SCC(=O)NCc2ccco2)nc2ccccc2c1=O`: the “hERG current change (%, negative = inhibition) at 10uM” value is listed as -50.3%.
Consider `CN1CCN(c2ccc(S(=O)(=O)N3CCCCC3)cc2NC(=O)CCc2ccccc2)CC1`, for which the “hERG current change (%, negative = inhibition) at 10uM” value was -53.3%.
The figure for `COc1ccc(N2C(=O)CSCC2=O)cc1OC` is 8.4%; for `c1cncc(CSc2ccc(-c3cccnc3)nn2)c1` it is 9.04%; for `O=C(NCCCn1ccnc1)c1ccc(Cl)s1` it is 5.72%.
In the case of `O=C(N/N=C/c1ccc(OC(=O)c2cccc(Br)c2)cc1)c1cccnc1`, the “hERG current change (%, negative = inhibition) at 10uM” value came out at 11.4%.
The figure for `NC(=O)COC(=O)c1ccc(Cl)c(S(=O)(=O)N2CCCCCC2)c1` is -4.36%.
As to `O=C1COc2ccc(S(=O)(=O)N3CCCCC3)cc2N1`, the “hERG current change (%, negative = inhibition) at 10uM” value was 20%.
For the compound `Cc1ccc(OCc2cc(C(=O)NC(C)Cc3cccnc3)no2)cc1C` (stereo not shown), the “hERG current change (%, negative = inhibition) at 10uM” value is -91%.
As for `COc1ccc(CCC(=O)c2ccc(OC)cc2)cc1`, the “hERG current change (%, negative = inhibition) at 10uM” value is listed as -1.41%.
The figure for `CCOc1ccc(C(=O)Nc2nnc(S(=O)(=O)N(C)Cc3ccco3)s2)cc1` is 9.14%.
The result for `Cc1c(Nc2nc3ccccc3nc2NS(=O)(=O)c2cccs2)c(=O)n(-c2ccccc2)n1C` reads 1.13%; that for `CCN(CC)c1ccc(N=Cc2c(O)n(-c3ccc(Cl)cc3)c(=O)[nH]c2=O)cc1`, 14.5%.
The figure for `Cc1ccc(OCCCN(C)C)c(Br)c1` is -20.6%.
Turning to `CCCN1CCN(CC(=O)Nc2nc3ccccc3s2)CC1`, the “hERG current change (%, negative = inhibition) at 10uM” value is given as -49.9%.
The figure for `CCOc1ccc(OCC)c(S(=O)(=O)N2CCCCC2)c1` is -12.2%.
`Cc1nn(-c2ccccc2)c(N2CCCC2)c1/C=N/NC(=O)c1cc(-c2ccccc2)nc2ccccc12`: the “hERG current change (%, negative = inhibition) at 10uM” value is 13.3%.
Turning to `CN1[C@@H]2CC[C@H]1CC(OC1c3ccccc3CCc3ccccc31)C2.O=C(O)CC(O)(CC(=O)O)C(=O)O` (stereo partly shown), the “hERG current change (%, negative = inhibition) at 10uM” value was -42.6%.
As to `COc1ccccc1Nc1nnc(SCc2nnc(-c3cc(OC)c(OC)c(OC)c3)o2)s1`, the “hERG current change (%, negative = inhibition) at 10uM” value is given as -21.7%.
Take `O=C(c1ccc(Br)c([N+](=O)[O-])c1)N1CCN(Cc2ccccc2)CC1`: the “hERG current change (%, negative = inhibition) at 10uM” value was -61.2%.
Consider `Cc1cc(C)c(OCC(=O)NCC2COc3ccccc3O2)c(C)c1` (stereo not shown), for which the “hERG current change (%, negative = inhibition) at 10uM” value is -13.9%.
For `NC(=O)c1cn(C2CCCCC2)c2ccccc2c1=O`, the “hERG current change (%, negative = inhibition) at 10uM” value is reported as -65.2%.
The result for `CC(C)[C@H](NC(=O)OCc1ccccc1)C(=O)OCC(=O)Nc1ccc(N2CCOCC2)cc1` reads -15.1%; that for `O=C(Nc1ccc2c(c1)CCC2)c1cnc(Cl)c(Cl)c1`, 0.674%.
The result for `COc1ccc(-c2ccc(N(C)C)cc2)cc1[C@H]1[C@H]2C=CC[C@@H](C)[C@@H]2C(=O)N1Cc1ccccc1` reads 10.1%; that for `COc1ccc(NC(=O)CCC(=O)Nc2nnc(CC(C)C)s2)cc1Cl`, 20%; that for `CN(C)CCNC(=O)Cn1ccc2cc(S(=O)(=O)N3CCCCCC3)ccc21`, -25.4%.
The result for `Cc1ccc(S(=O)(=O)N(CC(=O)NCc2ccco2)Cc2ccc(F)cc2)cc1` reads -67.1%; that for `CCCN1C2CCCC1CC(NC(=O)c1ccccc1OCC)C2` (stereo not shown), -47.2%.
With `CN(C(=O)c1cc2c(s1)-c1ccccc1S(=O)(=O)C2)c1ccccc1`, the “hERG current change (%, negative = inhibition) at 10uM” value amounted to -0.0159%.
In the case of `COc1ccc(CC2(CO)CCN(Cc3ccc4c(c3)CCO4)CC2)cc1`, the “hERG current change (%, negative = inhibition) at 10uM” value is given as -65.7%.
Take `Cc1ccc(NC(=O)NCc2ccc3c(c2)OCO3)cc1`: the “hERG current change (%, negative = inhibition) at 10uM” value is recorded as 5.69%.
The figure for `Cc1ccc(N2CC(O)Cn3c2nc2c3c(=O)[nH]c(=O)n2C)cc1` (stereo not shown) is 13.3%.
The result for `CCOC(=O)CNC(=S)N(CCCN1CCCCC1)Cc1cccs1` reads -62.6%.
The figure for `CC(NC(=O)C1CCN(C(=O)c2ccc(F)cc2)CC1)c1ccc(-n2ccnc2)cc1` (stereo not shown) is -64.7%; for `Cc1ccc(C2=CC(=O)C[C@H](c3ccc(Cl)cc3)C2)cc1` it is 8.09%.
With `CCOc1c(Cl)cc(CNC(C)(C)CC(C)(C)C)cc1OC.Cl`, the “hERG current change (%, negative = inhibition) at 10uM” value was -13.2%.
The figure for `Cc1c(N/C(=N/S(=O)(=O)c2ccc(F)cc2)c2ccccc2)c(=O)n(-c2ccccc2)n1C` is 0.39%; for `CC(=O)Nc1cc(C(=O)N2CCC3(CC2)OCCO3)ccc1Sc1ccc(F)cc1` it is 2.37%; for `COCC(C)n1c(C)cc(C(=O)CSc2nnnn2C2CCCC2)c1C` (stereo not shown) it is -33.2%.
Take `C/C=C/c1ccc(OCCCCOc2ccccc2C(C)=O)c(OC)c1`: the “hERG current change (%, negative = inhibition) at 10uM” value is -12.1%.
The result for `CSCCC(NC(=O)c1ccco1)C(=O)NCC(c1ccccc1)N(C)C` (stereo not shown) reads -9.02%.
The result for `COc1ccc(S(=O)(=O)N2CCN(c3ccccn3)CC2)cc1OC` reads -12%; that for `N#Cc1ccccc1Sc1ccccc1C(=O)Nc1ccccc1`, 0.339%.
The result for `COc1ccc(OC)c(S(=O)(=O)N(C)CC(=O)N2CCN(c3ccccc3F)CC2)c1` reads -6.63%.
Turning to `O=C(CCl)NN1C(=O)NC(c2ccccc2)(c2ccccc2)C1=O`, the “hERG current change (%, negative = inhibition) at 10uM” value is 11.2%.
For the compound `COc1ccc(OCCn2c(=O)sc3ccccc32)cc1`, the “hERG current change (%, negative = inhibition) at 10uM” value was -8.81%.
Take `CC(=O)Nc1ccc(SC[C@H](Cc2ccccc2)N2CC[C@@H](C(C)(C)C)CCC2=O)cc1`: the “hERG current change (%, negative = inhibition) at 10uM” value is on record as 5.23%.
The result for `Cc1ccc(S(=O)(=O)/C(C#N)=C/c2c(Oc3ccc(Cl)cc3)nc3c(C)cccn3c2=O)cc1` reads 19.3%; that for `Cn1c(CCNC(=O)c2ccccc2F)nnc1SCC(=O)Nc1ccccc1F`, 3.44%.
The figure for `Cc1ccc(-c2csc(N3CCN(CCCn4c(C(F)(F)F)nc5ccccc54)CC3)n2)cc1` is -4.95%.
Turning to `CCOc1cc(/C=N/NC(=O)CN2CCCCC2)ccc1O`, the “hERG current change (%, negative = inhibition) at 10uM” value is given as -5.51%.
The result for `CCN(Cc1ccccc1)C(=O)C1CCN(CC2CC=CCC2)CC1.O=C(O)C(=O)O` (stereo not shown) reads -46.9%; that for `O=S(=O)(c1cccc(-c2nnc(-c3cccnc3)o2)c1)N1CCCCC1`, -25%; that for `CC(=O)Nc1ccc(OS(=O)(=O)c2cc(Cl)ccc2C)cc1`, -6.02%.
The figure for `CCCCCCn1c(O)c(C=NC2CCN(Cc3ccccc3)CC2)c(=O)[nH]c1=O` is -65.7%; for `CN(C)C(CNC(=O)c1ccc2ccccc2n1)c1ccccc1` (stereo not shown) it is 11.1%; for `CCOC(=O)/C=C(\C)Sc1cc(=O)oc2ccccc12` it is -40.4%.
The result for `COc1ccc(-c2nc(SC(CC(=O)NCc3ccccc3)c3ccc(OC)c(OC)c3)n[nH]2)cc1` (stereo not shown) reads -0.421%.
Consider `CCCn1c2ccccc2c2cnn(CC(=O)NCCCN3CCCCC3CC)c(=O)c21` (stereo not shown), for which the “hERG current change (%, negative = inhibition) at 10uM” value is -62.2%.
Regarding `Cc1cc(OCc2cccc(Cl)c2)c(C)cc1CN1CCOCC1`, the “hERG current change (%, negative = inhibition) at 10uM” value worked out at 0.275%.
The figure for `O=C(CSc1ccc(Cl)cc1)N1CCC(c2nc3ccccc3s2)CC1` is -59.7%.
`O=C(NCCNC1CCC(c2ccccc2)CC1)c1cccs1` (stereo not shown): the “hERG current change (%, negative = inhibition) at 10uM” value was -35.2%.
Consider `COc1ccccc1N1CCN(Cc2ccco2)CC1.O=C(O)C(=O)O`, for which the “hERG current change (%, negative = inhibition) at 10uM” value turned out to be -26.4%.
The result for `CC(=O)N1CCN(C(=S)c2cccc([N+](=O)[O-])c2)CC1` reads 8.96%; that for `Cc1nc(NS(=O)(=O)c2ccc(Cl)s2)c2c3c(sc2n1)CCCC3`, -28.7%.
As to `COc1ccccc1/C=C(/NC(=O)c1ccccc1)C(=O)NCCN1CCOCC1`, the “hERG current change (%, negative = inhibition) at 10uM” value is on record as 15.5%.
The result for `Cc1cc(NC(=O)COC(=O)CSc2nc3cc(Cl)ccc3n2Cc2ccccc2)no1` reads -19.9%; that for `CCN1CCN(c2nc3c(C)cccn3c(=O)c2/C=C(\C#N)S(=O)(=O)c2ccc(Cl)cc2)CC1`, -44.9%.
